Reference: the supplement of paper PMC11172423
Values without a mark were called inactive.

Tested on: Falciformispora senegalensis CBS197.79
Test: growth relative to untreated control; higher = less inhibition, active = 20 or less
Settings: 25 µM
In short: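 In 96-well plates, suspended hyphal fragments of M. mycetomatis MM55 or F. senegalensis CBS197.79 were exposed to compound at 100 or 25 µM for 7 days at 37 °C. The suspension medium was colourless RPMI 1640 with L-glutamine and MOPS, adjusted to 68–72% transmission at 660 nm. Viability was measured with MTS (2 h, 490 nm) or resazurin (600 nm). Growth means metabolic activity compared with the untreated growth control after blank correction of both with medium plus dye.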

SMILES	growth
CC(c1ccc(C(F)(F)F)nc1)S(C)(=O)=NC#N (configuration not stated)	91.2%
CCN(CC)c1nc(C)cc(OP(=S)(OC)OC)n1	96%
O=C1C=C(N(Cc2ccc(Cl)nc2)CC(F)F)CO1	96.7%
C/C=C(\C)C(=O)O[C@H]1C[C@@H](OC(C)=O)[C@@]2(C(=O)OC)CO[C@H]3[C@@H](O)[C@@](C)([C@]45O[C@@]4(C)[C@H]4C[C@@H]5O[C@@H]5OC=C[C@@]54O)[C@H]4[C@]1(CO[C@]4(O)C(=O)OC)[C@@H]32	89.6%
ClC1=C(Cl)[C@@]2(Cl)[C@H]3C[C@@H](Cl)[C@H](Cl)[C@H]3[C@@]1(Cl)C2(Cl)Cl	64.8%
CC1(C)C(/C=C(\Cl)c2ccc(Cl)cc2)C1C(=O)OC(C#N)c1ccc(F)c(Oc2ccccc2)c1 (configuration not stated)	74.8%
CCOP(=S)(OCC)Oc1nc(Cl)c(Cl)cc1Cl	92.9%
CC(C)=CC1C(C(=O)OCN2C(=O)C3=C(CCCC3)C2=O)C1(C)C (configuration not stated)	93.7%
COC(C)(C)CCCC(C)C/C=C/C(C)=C/C(=O)OC(C)C (configuration not stated)	89.3%
CC1(Nc2ncc3nc(Nc4cc(Cl)cc(C(F)(F)F)c4)n(C4CCNC4)c3n2)CC1 (configuration not stated)	83.5%
CC(C)Nc1cc2c(cn1)nc(Nc1cc(Cl)cc(C(F)(F)F)c1)n2C1CCNC1 (configuration not stated)	66.7%
CCc1nn(C)c(C(=O)NCc2ccc(Oc3ccc(C)cc3)cc2)c1Cl	98.1%
N#Cc1nn(-c2c(Cl)cc(C(F)(F)F)cc2Cl)c(NCc2ccccn2)c1SC(F)F	85.6%
CCS(=O)c1c(C#N)nn(-c2c(Cl)cc(C(F)(F)F)cc2Cl)c1N (configuration not stated)	82.1%
CCOP(=S)(OCC)Oc1cc(C)nc(C(C)C)n1	97.9%
CN/C(=N/CC1CCOC1)N[N+](=O)[O-] (configuration not stated)	91.8%

SMILES	growth
Cc1nc(N(C)C)nc(OC(=O)N(C)C)c1C	86.3%
CC1(C)CNC(=NN=C(C=Cc2ccc(C(F)(F)F)cc2)C=Cc2ccc(C(F)(F)F)cc2)NC1	88.7%
N#CCNC(=O)c1cnccc1C(F)(F)F	85.9%
CC[C@H](C)[C@H]1O[C@]2(C=C[C@@H]1C)C[C@@H]1C[C@@H](C/C=C(\C)[C@@H](O[C@H]3C[C@H](OC)[C@@H](O[C@H]4C[C@H](OC)[C@@H](O)[C@H](C)O4)[C@H](C)O3)[C@@H](C)/C=C/C=C3\CO[C@@H]4[C@H](O)C(C)=C[C@@H](C(=O)O1)[C@]34O)O2.CO[C@H]1C[C@H](O[C@H]2[C@H](C)O[C@@H](O[C@@H]3/C(C)=C/C[C@@H]4C[C@@H](C[C@]5(C=C[C@H](C)[C@@H](C(C)C)O5)O4)OC(=O)[C@@H]4C=C(C)[C@@H](O)[C@H]5OC/C(=C\C=C\[C@@H]3C)[C@]54O)C[C@@H]2OC)O[C@@H](C)[C@@H]1O	92.5%
FC(F)(F)c1cc(Cl)cc(Nc2nc3cnc(OC4CCC4)cc3n2[C@@H]2CCNC2)c1	99.8%
CCC(CC)c1cccc(OC(=O)NC)c1.CCCC(C)c1cccc(OC(=O)NC)c1	98.4%
CC(C)(C)Nc1cc2c(cn1)nc(Nc1cc(Cl)cc(C(F)(F)F)c1)n2C1CCNC1 (configuration not stated)	15.1% (active)
CN1CCN(C(=O)O[C@H]2c3nccnc3C(=O)N2c2ccc(Cl)cn2)CC1	106%
CN(C)CCn1c(Nc2cc(Cl)cc(C(F)(F)F)c2)nc2cnc(NC3CCC3)cc21	102%
COc1ccc(Cc2nccc3cc(OC)c(OC)cc23)cc1OC	110%
CN1C(=O)C(C(=O)Nc2ccc(Cl)c(Cl)c2)C(=O)N(C)C1=O	83.2%
CC1(C)C(C=C(Cl)Cl)C1C(=O)OCc1cccc(Oc2ccccc2)c1 (configuration not stated)	70.4%
COc1ccc(CCN2CCC(Nc3nc4ccccc4n3Cc3ccc(F)cc3)CC2)cc1	12.9% (active)
O=C(NC(=O)c1c(F)cccc1F)Nc1ccc(Cl)c(Oc2ncc(C(F)(F)F)cc2Cl)c1	93%
COC(=O)N(C(=O)N1CO[C@@]2(C(=O)OC)Cc3cc(Cl)ccc3C2=N1)c1ccc(OC(F)(F)F)cc1	100%
CC1(C)C(C=C(Cl)Cl)C1C(=O)OC(C#N)c1ccc(F)c(Oc2ccccc2)c1 (configuration not stated)	94%
